# In ChEMBL document CHEMBL3988442, “University of Dundee, Small-Polar-MMV Screening Library” (2021):
# In all, about 48,000 compounds went through this assay and about 13,000 (27%) showed an effect of 50% or more. Some of the results follow.
# System: Wolbachia pipientis
# Assay: Anti-Wolbachia Cell-Based Screen
# Type: functional
# Set-up: scale not given: in the data most compounds retested in dose-response had high values
# Details: 5 µM
row,SMILES,Percent Effect
1,CCCc1n[nH]c(C2CN(CCn3cccn3)CCO2)n1 (stereo unspecified),-0.7272%
2,C=C(C)COc1cccc(C(=O)N(CC)Cc2nc(COC)no2)c1,-39.48%
3,Cc1n[nH]c(C)c1C1CCCN1C(=O)NCCSC(C)(C)C (stereo unspecified),-9.308%
4,CC1(C)CN(C(=O)Nc2cc(C(F)(F)F)c[nH]c2=O)CCO1,99.91%
5,Fc1ccc(Cn2ncc3c2CN(c2noc(C4CC4)n2)C3)cc1,2.089%
6,CC1=C(C#N)C(=O)NC(=O)/C1=C\c1c(C)nn(-c2ccccc2)c1O,95.98%
7,CCOc1ccc(Cl)cc1C(C(=O)O)N1CCC(CO)CC1 (stereo unspecified),-16.74%
8,Cc1noc(CCNS(=O)(=O)N2CCCC2c2ccco2)n1 (stereo unspecified),-8.363%
9,Cc1ccccc1N1CCN(C(=O)CSc2ccncc2)CC1=O,-3.872%
10,CCCn1cc(C(=O)N2CCCC(Cc3nccs3)C2)cn1 (stereo unspecified),95.18%
11,CC(=O)N1CCC(n2nccc2-c2cnc(N)nc2)CC1,106.3%
12,Cc1ccnn1CCC(=O)N1CCCC[C@]2(C)NC(=O)CCC[C@H]12,63.73%
13,O=C(NCCCO)C1(CC2CC(c3ccc(F)cc3)=NO2)CCOCC1 (stereo unspecified),116.1%
14,Cc1csc2c(N3CCC(NCCCC4CCOC4)CC3)ncnc12 (stereo unspecified),7.139%
15,CN(C)C(=O)CN1CCC2(CC1)CC(=O)c1c(ccc3ccccc13)O2,104.8%
16,Cc1cccc(C(=O)N2C[C@@H]3OCCN(c4ncccn4)[C@@H]3C2)n1.O=C(O)C(F)(F)F.O=C(O)C(F)(F)F,-4.674%
17,O=C(COc1ccccc1O)N1CCOC(C(F)(F)F)C1 (stereo unspecified),13.92%
18,CS(=O)(=O)c1ccc(NCc2ccccc2)cn1,-7.161%
19,CCn1cc(N)c(C(=O)NCc2cnn(C)c2)n1,-9.614%
20,CSc1cc2c(cc1NC(=O)NCC(=O)N(C)C)OCCO2,-7.029%
21,Cc1cccc(-c2nc(C)nn2CN2CCN(c3ncccn3)CC2)c1,-20.31%
22,O=C(c1ccc2c(c1)CCCC2)N1CCOCC1c1ncon1 (stereo unspecified),4.25%

row,SMILES,Percent Effect
1,CCCOCC1CCN(C(=O)Cn2cccc(OC)c2=O)C1 (stereo unspecified),-15.28%
2,COCCN1CCCC1c1nccnc1Nc1nccs1 (stereo unspecified),95.24%
3,Cc1cccc2c1nc1n2[C@@H](CNC(=O)Cc2ccccc2)COC1,-6.284%
4,COc1cc(F)ccc1-c1cnc(N)cn1,4.903%
5,CC(C)(C)n1nc(C2CC2)cc1C(=O)NC1CCN(CC(N)=O)CC1,124.1%
6,COc1c(CNCc2ccc(C(=O)N(C)C(C)C)cc2)c(C)nn1C,196.4%
7,O=S1(=O)[C@@H](c2ccccc2)[C@H](CO)CN1c1ccccc1,106.6%
8,Cc1cnc2n1CCN(C)C21CCN(C(=O)CC(C)C)CC1.O=C(O)C(F)(F)F,6.371%
9,Cc1ncsc1CCN(C)C(=O)c1ccc(Cn2cnnn2)cc1,-0.04633%
10,COc1c(Br)cccc1CCNC(=O)c1ccon1,-9.617%
11,CCOc1cc(NC(=O)C2CC(=O)N(c3cccc(OC)c3)C2)ncn1 (stereo unspecified),-2.704%
12,CCn1cc2c(n1)C(COC)CN(Cc1ccoc1)C2 (stereo unspecified),-1.069%
13,COCc1ncn2c1CN(C(=O)c1ccc3ccccc3n1)CC2.O=C(O)C(F)(F)F,86.38%
14,NC(=O)CN(CC(=O)NCc1cccc(Cl)c1)C1CCCC1,3.155%
15,CCOCC1c2c(ncn2C)CCN1C(=O)c1cnc(C)cn1.O=C(O)C(F)(F)F (stereo unspecified),107%
16,COCCc1noc(CN2CC(n3nc(C)cc3C)C2)n1,87.49%
17,Cc1cc(C2CCCN(CC(=O)Nc3nc4c(s3)CCC4)C2)n[nH]1 (stereo unspecified),7.579%
18,Cn1cc2c(n1)C(CNCC1CCOCC1)OCC2.O=C(O)C(F)(F)F.O=C(O)C(F)(F)F (stereo unspecified),10.93%
19,CC(=O)N1CCCN(CCCSCc2ccccc2)CC1,-18.43%
20,CC(=O)Nc1ccc(Cl)c(C(=O)N(C)C(C)c2ccncn2)c1 (stereo unspecified),19.4%
21,CN1CCN(Cc2c(Cl)ccc(O)c2Cl)CC1C(=O)O (stereo unspecified),96.73%
22,O=C(c1ccccc1)N1CCN(CC2CCOc3ccccc3C2)CC1 (stereo unspecified),-9.678%

row,SMILES,Percent Effect
1,NC(=O)NC(=O)CCSc1ccccc1Cl,-10.1%
2,c1cnc2[nH]c(C3CCCC3)c(CN3CCOCC3)c2c1,96.59%
3,CCCN(CC)Cc1ccc(C(=O)NCC2COCCO2)c(=O)[nH]1 (stereo unspecified),-4.085%
4,Cc1cccc(C(C)CNC(=O)N2CCC3(C2)OCCO3)c1 (stereo unspecified),-6.289%
5,O=C1N(CCCc2ccccc2)CCCC1(O)CN1CCC(CO)CC1 (stereo unspecified),-7.352%
6,CCc1nonc1NC(=O)C(C)Oc1ccccc1F (stereo unspecified),-3.063%
7,COc1ccccc1NC(=O)NCC(O)(c1ccccc1)C1CC1 (stereo unspecified),10.27%
8,Cc1ccc(CNCC2CCN(CCO)CC2)cc1,-0.5522%
9,COCCn1ccc(NC(=O)Nc2ccc(C)cc2)n1,3.618%
10,CC(CCc1ccccc1)CC(=O)NC1CCN(CC(N)=O)CC1 (stereo unspecified),-10.07%
11,Cc1nnc2n1CCN(C(=O)CN1C(=O)CCCc3ccccc31)C2,-14.77%
12,CCc1nc(CN2CCOC(CNc3cccnn3)C2)cs1 (stereo unspecified),75.15%
13,Cc1ncc(CN2CCC3(CC2)CC(=O)N(C)C3)cn1,-13.29%
14,CC(C)Cc1nc(CN(C)CCOc2ccc(F)cc2)no1,5.016%
15,C1CN(CCN2CCOCC2)CCN1,96.42%
16,CC1Cc2ccccc2N1C(=O)Cn1nc(-c2cccs2)cc(N)c1=O (stereo unspecified),146.8%
17,CN(C)c1ccccc1C(=O)N1C[C@@H](CN2CCCCC2)[C@@H](CO)C1,-1.886%
18,CC(C)OCc1nn(C)c2c1CN(Cc1cccs1)CC2.O=CO,90.1%
19,O=C(NCc1ccco1)[C@@H]1CC[C@@H]2[C@@H](CCN2CC2CC2)O1.O=C(O)C(F)(F)F,-3.769%
20,COc1cc(C(=O)N2CCC3(CC2)Nc2ccccc2NC3=O)ccn1,31.29%
21,CC(C)NC(=O)N[C@H]1C[C@@H](Cc2cc(CN3CCOCC3)on2)C1(C)C,-0.1597%
22,COc1ncccc1C(=O)Nc1ccccc1-c1ccc(=O)n(C)n1,-13.19%

row,SMILES,Percent Effect
1,OCc1ccc(-c2nccn2CCc2nc3c(s2)CCCC3)o1,-5.43%
2,O=C(CN1CCC(c2cccc(F)c2)C1)NCc1ccco1 (stereo unspecified),-26.03%
3,Cn1cc(C(=O)N2CC[C@@]3(O)CCN(C4CCCCC4)C[C@H]3C2)cn1,-10.98%
4,CN1CCOC[C@H]1c1nc(-c2ccncc2)c[nH]1,-4.576%
5,Cn1ncnc1NS(=O)(=O)c1ccc(F)cc1Cl,-0.8831%
6,Cc1ccc(CCNC(=O)NCc2cccc(OC(F)F)c2)cn1,-2.718%
7,CCn1ncnc1C(C)Nc1cc(C)c2ccc(SC)cc2n1 (stereo unspecified),-5.818%
8,CC(C)OCc1ncn2c1CN(CCO)CCC2.O=C(O)C(F)(F)F,-4.222%
9,Cc1noc2ncc(S(=O)(=O)Nc3cc(CC(C)(C)C)[nH]n3)cc12,-3.68%
10,CCCOc1ccc(C(=O)N2C[C@@H](CN3CCCC3)[C@@H](CO)C2)cc1Cl,0.3871%
11,Cc1cc(C(=O)NC2(C#N)CCCC2)c(C)n1-c1cccnc1,-8.526%
12,O=C(NCC1CC1)c1nc2c(o1)CN(CC1CC1)C2.O=C(O)C(F)(F)F,-8.922%
13,COCCNC(=O)c1cc(COc2cncc(Cl)c2)on1,6.247%
14,CC(C)SCc1cccc(NC(=O)NCCc2nnc[nH]2)c1,5.819%
15,O=C(c1ccc[nH]1)N1CC2(CCN(c3ncccn3)C2)C1,-13.43%
16,CNc1cc(C)nc(N2CCN(Cc3ccccc3)CC(O)C2)n1 (stereo unspecified),10.53%
17,CCSc1ncc(Cl)c(C(=O)NC(CCSC)C(=O)O)n1 (stereo unspecified),88.5%
18,Cc1oncc1C(=O)N1C[C@H]2CCCC(N(C)Cc3cccs3)[C@H]2C1.O=C(O)C(F)(F)F (stereo partly specified),13.96%
19,CC(=O)NCCc1cn(-c2cc(F)ccc2C)cn1,0.929%
20,Cc1ccc(N(C)C2CCN(C(=O)CCc3ccco3)CC2)nn1,-5.46%
21,CC(C)NC(=O)N1CCC(c2nnc3n2CCNC3)CC1,121.8%
22,CCN1CCOCC2(CCCN(C(=O)c3cccc(O)c3)C2)C1 (stereo unspecified),105.1%

row,SMILES,Percent Effect
1,CCN(C)c1ncnc2c1CCN(C(=O)NCc1cccnc1)CC2.O=C(O)C(F)(F)F,18.48%
2,CN(C)C(=O)CSc1nnc(CCNC(=O)OC(C)(C)C)o1,15.65%
3,Cc1ccsc1[C@@H]1CCN(C(=O)CCC(=O)N2CCCCCC2)C[C@H]1O,-6.445%
4,O=C(Nc1ccccc1)[C@H]1O[C@H](CCN2CCCCC2)CC[C@@H]1O,-9.518%
5,COc1cc(CN2CCC(O)(c3ccc(C)cn3)CC2)cc(Cl)c1OC,-12.14%
6,CCSc1ccccc1C(=O)NCCn1nc(C(F)(F)F)n(C)c1=O,-21.23%
7,COc1ccccc1-n1cc(CN2CCN(C)[C@@H]3CS(=O)(=O)C[C@@H]32)cn1,-2.085%
8,CC(=O)N1CC[C@H]2[C@H](C[C@@H](Cn3cncn3)N2c2nccs2)C1.O=C(O)C(F)(F)F,4.075%
9,Cc1nn2cccnc2c1C(=O)NCc1ccccc1OCC1CC1,6.014%
10,COc1ccc2c(c1)OCC(Cc1cc(N3CCCC3)cnn1)C2 (stereo unspecified),-5.296%
11,Cc1nc(CNC2(C(=O)OC(C)(C)C)CCCC2)oc1C,-20.11%
12,CN1N=C(C(=O)NCc2ccc3c(c2)CCCN3C)CCC1=O,13.95%
13,O=C(c1cccnc1)N1CCCC1c1nc(O)cc(-c2ccccn2)n1 (stereo unspecified),120.2%
14,O=C(O)C(F)(F)F.O=S(=O)(C1CC1)N1CCc2ncnc(N3CCCC3)c2CC1,105.6%
15,CCC(CO)N(Cc1ccccn1)C(=O)c1ccc(CSC)o1 (stereo unspecified),18.24%
16,CN(C)c1ncc(CNC(=O)Nc2ccccc2F)n1C,-5.654%
17,COc1ccc(-c2cc(C3CCN(C(C)=O)CC3)ccn2)cc1,135.1%
18,C[C@]1(O)CN(CCO)CC[C@@H]1Oc1cccc(F)c1,120.3%
